Results on 62 molecules are retold here after PubChem BioAssay AID1851 (National Center for Advancing Translational Sciences (NCATS), 2009).

Each structure is given as a SMILES string. In all, about 16,000 compounds went through this assay and about 5,700 (36%) were called active. About 24% were inconclusive and are not listed. The list shows a part of the results. Unmarked numbers belong to inactive results. Calls follow the shape of the dose curve; as a rule, active = well fitted curve in the direction sought with a large enough effect; inconclusive = small, poorly fitted or top-dose-only effect, or effect the other way; inactive = no such curve, though single readings can be large or run the other way.

By AC50 is commonly meant the concentration at which the activity in the assay is half-maximal.
% is scaled to controls: 0 for no effect and ±100 for the full control effect.

In this assay the target is Cytochrome P450 1A2 (Homo sapiens) (UniProt P05177). In words: Cytochrome panel assay with activity outcomes. Conditions: recombinant CYP, pro-luciferin dealkylation, luminescence, p450-cyp1a2; series mostly up to 57.1 µM.
Sequence of Cytochrome P450 1A2 (Homo sapiens) (P05177 whole entry, looked up): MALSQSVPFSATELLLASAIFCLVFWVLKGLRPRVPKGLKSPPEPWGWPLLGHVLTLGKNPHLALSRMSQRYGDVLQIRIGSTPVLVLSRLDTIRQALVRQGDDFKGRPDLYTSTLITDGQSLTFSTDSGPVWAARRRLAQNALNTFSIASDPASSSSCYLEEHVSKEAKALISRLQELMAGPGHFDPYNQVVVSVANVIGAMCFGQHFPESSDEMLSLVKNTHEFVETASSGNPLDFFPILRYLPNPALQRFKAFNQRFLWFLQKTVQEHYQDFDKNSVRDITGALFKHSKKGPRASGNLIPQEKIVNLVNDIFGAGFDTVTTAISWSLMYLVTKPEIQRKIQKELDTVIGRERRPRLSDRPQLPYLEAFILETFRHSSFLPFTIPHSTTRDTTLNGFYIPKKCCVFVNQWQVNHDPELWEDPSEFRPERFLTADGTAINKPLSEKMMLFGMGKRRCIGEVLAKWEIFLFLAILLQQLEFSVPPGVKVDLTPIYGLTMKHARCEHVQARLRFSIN
Regarding `COC(=O)N/N=C\C=C\c1ccc2c(c1)OCO2`, the AC50 result was “inactive”.

With `CC[C@H]1C2=C3C(CC[C@H]4C(OCc5ccc(F)cc5C(F)(F)F)OC[C@](C)([C@@H]34)N(C(=O)OC(C)(C)C)C2)C(COC)C1COC` (some centres not stated), the AC50 result was “inactive”.

Consider `CCn1ccc(C(=O)NC2C(=O)N3C(C(=O)O)=C(C)CSC23)n1` (configuration not stated), for which the AC50 entry was “inactive”.

In the case of `CCC1CCCCN1Cc1cc(OC)c(O)c([N+](=O)[O-])c1` (configuration not stated), the AC50 result was “inactive”.

Consider `CCOc1ccccc1Oc1coc2cc(OC)ccc2c1=O`, for which the AC50 was 5010 nM (active).

On to `CN1CCCN(S(=O)(=O)c2ccc3c(c2)OCCO3)CC1`, for which the AC50 entry was “inactive”.

Consider `Cc1ccc(S(=O)(=O)NC(=O)NN2C[C@H]3CCC[C@@H]3C2)cc1`, for which the activity, negative = inhibition was -0.685% [at 25.6 µM].

With `CCCC(c1cc(C(C)(C)C)c(O)cc1C)c1cc(C(C)(C)C)c(O)cc1C`, the activity, negative = inhibition was -12.3% [at 2.29 µM].

For `O=C(NNC(=O)C1CCCCC1)c1cnccn1`, the AC50 result was “inactive”.

For the molecule `CN(C)CCC[C@@]1(c2ccc(F)cc2)OCc2cc(C#N)ccc21`, the AC50 result was “inactive”.

With `Cc1cccc(NC(=O)c2onc3c2CCCC3)c1C`, the AC50 is 2240 nM (active).

Turning to `C=C1c2cccc(O)c2C(O)=C2C(=O)[C@@]3(O)C(O)=C(C(N)=O)C(=O)[C@@H](N(C)C)[C@@H]3[C@@H](O)[C@H]12`, the activity, negative = inhibition was -1.08% [at 25.6 µM].

For the molecule `N#Cc1cccc(-c2nc3cnc(Oc4cccc(Cl)c4)nc3n(C3CC3)c2=O)c1`, the AC50 was 2510 nM (active).

As for `Clc1ccc([C@H](Cn2ccnc2)OCc2csc3c(Cl)cccc23)c(Cl)c1`, the AC50 is 6310 nM (active).

For `CC[C@]1(O)C[C@@H]2CN(CCc3c([nH]c4ccccc34)[C@](C(=O)OC)(c3cc4c(cc3OC)N(C)[C@H]3[C@](O)(C(=O)OC)[C@@H](C(=O)OC)[C@@]5(CC)C=CCN6CC[C@@]43[C@@H]65)C2)C1`, the AC50 entry was “inactive”.

In the case of `COC(=O)[C@@H]1CC[C@H](C)[C@@H](c2ccc(C)cc2)N1C(=O)c1ccc(/C=N\O[C@@H](C)CN2CCCCc3nc(C)c(C)cc32)cc1`, the activity, negative = inhibition was -5.58% [at 11.4 µM].

Regarding `c1cncc(CNc2ncncc2-c2ccc3c(c2)OCO3)c1`, the AC50 is 398 nM (active).

With `CCn1c(=N)c(S(=O)(=O)c2ccc(F)cc2)cc2c(=O)n3ccccc3nc21`, the AC50 is 1580 nM (active).

As for `CCOc1ccc(NC(=O)C(=O)NCC2CCCN2CC)cc1` (configuration not stated), the AC50 result is “inactive”.

In the case of `COc1ncc2nc(CCc3ccccc3)c(=O)n(CCC#N)c2n1`, the AC50 was 15800 nM (active).

In the case of `Cc1ccc(NCCC(=O)c2ccc(Cl)c(Cl)c2)cc1`, the AC50 was 1260 nM (active).

For the molecule `CC(C)NC(=O)/C(=N\O)c1ccccc1`, the AC50 result was “inactive”.

Regarding `COc1cccc(-c2ccc3ncnc(NCc4cccnc4)c3c2)c1`, the AC50 is 251 nM (active).

As to `COC(=O)c1cc(=O)n(C2CC2)c(=NC2CC2)s1`, the AC50 was 2000 nM (active).

As for `C#CCn1c(S(=O)(=O)Cc2ccc(OC)cc2)nc(-c2ccccc2)c1-c1ccccc1`, the AC50 entry was “inactive”.

As for `CNc1nc(-c2ccoc2)nc2ccccc12`, the AC50 is 398 nM (active).

Consider `COc1ccc(Nc2nc(N3CCCCC3)c3ccccc3n2)cc1`, for which the AC50 is 1780 nM (active).

As to `c1cncc(-c2nc(NCc3cccs3)c3ccccc3n2)c1`, the AC50 is 316 nM (active).

On to `N#C/C(=C\c1ccccc1)c1nc2ncccc2[nH]1`, for which the AC50 is 1260 nM (active).

For `COCCNc1cc(-c2ccccc2CN(C)C)ncn1`, the AC50 result is “inactive”.

For `NC(=O)CNC(=O)[C@@H]1CC2(CC(c3ccc(Cl)cc3)=NO2)CN1C(=O)c1ccccc1` (some centres not stated), the AC50 entry is “inactive”.

As for `NCCSc1nc2ccccc2s1`, the AC50 was 316 nM (active).

In the case of `CC(=O)CC(=O)[C@@]1(O)CC[C@@H]2[C@@H]3C=C(C)C4=CC(=O)CC[C@@H]4[C@H]3CC[C@]21C`, the activity, negative = inhibition is -6.66% [at 25.6 µM].

Take `COc1ccc(-n2c(=S)[nH]c3cc(C(=O)NCCCN4CCCC4=O)ccc3c2=O)cc1`: the AC50 was 25100 nM (active).

For `CSc1nc(Oc2ccc(F)cc2)c2ccccc2n1`, the AC50 is 794 nM (active).

For `CC(=O)NS(=O)(=O)c1ccc(NC(=O)NC2CCCCC2)cc1`, the AC50 entry was “inactive”.

Take `CC1CN(C(=O)CN2C(=O)NC3(CCCCCC3)C2=O)CC(C)O1` (configuration not stated): the AC50 result was “inactive”.

As to `CCCCCc1nc2c(=O)[nH]c3ccccc3c2o1`, the AC50 is 398 nM (active).

As for `O=C(O)/C(=C\c1ccccc1)Cc1ccccc1`, the activity, negative = inhibition is -18.4% [at 11.4 µM].

In the case of `CCCC[S@@](=N)(=O)CC[C@@H](N)C(=O)O`, the AC50 entry is “inactive”.

`CNc1nc(-c2cccnc2)nc2ccccc12`: the AC50 was 100 nM (active).

`O=C1CCC(c2ccccc2)(c2ccccc2)CC1`: the activity, negative = inhibition was -13.3% [at 11.4 µM].

On to `Clc1ccc(CSc2nnc(-c3sccc3-n3cccc3)o2)cc1`, for which the AC50 is 2820 nM (active).

As for `Cc1oc(-c2ccccc2F)nc1CSCC(=O)NCc1ccc2c(c1)OCO2`, the AC50 is 1580 nM (active).

`CN(C1CCCCC1)S(=O)(=O)c1ccc(NC(=S)NC(=O)c2cccs2)cc1`: the AC50 entry is “inactive”.

For `NC(=O)c1cc[n+](CC2=C(C(=O)O)N3C(=O)[C@@H](NC(=O)[C@H](c4ccccc4)S(=O)(=O)[O-])[C@@H]3SC2)cc1`, the AC50 result was “inactive”.

As for `Cc1cc(=O)[nH]c2ccccc12`, the AC50 was 15800 nM (active).

Consider `c1cncc(-c2ccc3ncnc(NC4CCNCC4)c3c2)c1`, for which the AC50 is 12600 nM (active).

With `Cc1cccc(C)c1NC(=O)COc1cccc(/C=N/NC(=O)C(=O)NCc2ccccc2)c1`, the AC50 entry was “inactive”.

`COc1cc(CC(=O)O)c(C(C)=O)cc1OC`: the AC50 entry was “inactive”.

As for `CCCCCCCCC[n+]1cccc2c3ccccc3ccc21`, the AC50 was 15800 nM (active).

For the molecule `c1ccc(CCSc2nccn2-c2ccccc2)cc1`, the AC50 was 1780 nM (active).

Take `CC(=O)NCCNc1ncnc2ccc(-c3ccccc3C(F)(F)F)cc12`: the AC50 was 10000 nM (active).

Consider `CN(C)C(=O)c1ccc(-c2nccc(NCc3cccnc3)n2)cc1`, for which the AC50 was 15800 nM (active).

As to `CC1(C)O[C@H]2[C@@H](c3[nH]nc4c(=O)[nH]c(=O)[nH]c34)OC[C@H]2O1`, the activity, negative = inhibition is -11.5% [at 11.4 µM].

In the case of `Cc1cnc(C(=O)OCC(=O)NC(C)C)cn1`, the AC50 entry is “inactive”.

`Fc1ccccc1OCCCCSc1ncccn1`: the AC50 is 14100 nM (active).

Take `Cc1cccc(NC(=S)NC(=O)CCc2ccccc2)c1`: the AC50 is 6310 nM (active).

For the molecule `O=C1O[C@@H]([C@H](O)[C@H](O)[C@H](O)CO)[C@@H](O)[C@@H]1O`, the activity, negative = inhibition was -12.7% [at 11.4 µM].

In the case of `Cc1[nH]c(=O)c(C(=O)/C=C/c2ccccc2F)c2c1CCCC2`, the AC50 is 11200 nM (active).

As to `Cc1ccc(SCc2[nH]nc3c2C(C(C)C)C(C#N)=C(N)O3)cc1` (configuration not stated), the AC50 was 12600 nM (active).

Turning to `O=C(CSCc1cccc(Br)c1)N/N=C/c1ccc2c(c1)OCO2`, the AC50 is 2510 nM (active).
